From PMC5700166
Changes are numbered by the printed parent chain.

How the values were obtained:
Experiment in all cases: protein-binding microarray (PBM); PBM: ~300 nM protein, 6 mM HEPES pH 7.8, 80 mM KCl, 0.5 mM EDTA, 0.5 mM EGTA, 6% glycerol, 35 ng/ul poly-dIdC, 1% milk, 1 h, room temperature; Ap Aiptasia and Nv Nematostella (sea anemones) / Co Capsaspora / Aq Amphimedon (sponge) / Dm Drosophila / Hu human; RHD is the Rel homology domain; high values mean tight binding
Settings in all cases: dsDNA, one strand shown
GST-Ap-NF-kB RHD = molecular target: T1, GST-Ap-NF-kB RHD (Exaiptasia pallida (Aiptasia), UniProt A0A913YAJ5 2-422)
T1 sequence: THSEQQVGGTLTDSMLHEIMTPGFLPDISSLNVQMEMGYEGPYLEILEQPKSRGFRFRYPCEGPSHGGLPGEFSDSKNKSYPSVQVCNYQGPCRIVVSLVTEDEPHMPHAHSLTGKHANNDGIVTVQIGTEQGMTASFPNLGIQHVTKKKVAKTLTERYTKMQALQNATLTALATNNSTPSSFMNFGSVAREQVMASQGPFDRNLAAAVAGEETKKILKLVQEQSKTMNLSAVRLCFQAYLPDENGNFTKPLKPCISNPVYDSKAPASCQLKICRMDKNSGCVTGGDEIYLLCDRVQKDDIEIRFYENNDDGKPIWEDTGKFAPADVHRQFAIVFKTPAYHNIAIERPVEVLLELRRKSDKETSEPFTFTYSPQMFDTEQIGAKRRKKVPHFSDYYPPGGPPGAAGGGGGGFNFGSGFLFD

[1] = molecular target: T2, GST-Nv-NF-kB (Cys allele) (Nematostella vectensis, UniProt E5G601 2-411)
T2 sequence: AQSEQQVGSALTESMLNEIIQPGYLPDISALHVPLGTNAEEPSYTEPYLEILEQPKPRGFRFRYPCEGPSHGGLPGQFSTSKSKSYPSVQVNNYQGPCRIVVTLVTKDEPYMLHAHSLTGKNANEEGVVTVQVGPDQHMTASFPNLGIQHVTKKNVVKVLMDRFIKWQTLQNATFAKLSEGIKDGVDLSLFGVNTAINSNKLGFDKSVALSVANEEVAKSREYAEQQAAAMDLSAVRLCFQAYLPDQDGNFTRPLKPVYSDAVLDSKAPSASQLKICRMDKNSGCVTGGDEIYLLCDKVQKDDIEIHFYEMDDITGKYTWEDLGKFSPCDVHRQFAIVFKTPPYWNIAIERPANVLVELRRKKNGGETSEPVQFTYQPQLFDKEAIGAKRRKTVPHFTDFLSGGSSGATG

[2] = molecular target: T3, GST-Nv-NF-kB (Ser allele) (Nematostella vectensis, UniProt A7UNT2 2-411)
T3 sequence: T2 sequence with Q21R, C66S, S207N, E215Q, V217A, E225K, A268E, D399E

GST-Co-NF-kB = molecular target: T4, GST-Co-NF-kB (Capsaspora owczarzaki, UniProt F1ARL5 200-546)
T4 sequence: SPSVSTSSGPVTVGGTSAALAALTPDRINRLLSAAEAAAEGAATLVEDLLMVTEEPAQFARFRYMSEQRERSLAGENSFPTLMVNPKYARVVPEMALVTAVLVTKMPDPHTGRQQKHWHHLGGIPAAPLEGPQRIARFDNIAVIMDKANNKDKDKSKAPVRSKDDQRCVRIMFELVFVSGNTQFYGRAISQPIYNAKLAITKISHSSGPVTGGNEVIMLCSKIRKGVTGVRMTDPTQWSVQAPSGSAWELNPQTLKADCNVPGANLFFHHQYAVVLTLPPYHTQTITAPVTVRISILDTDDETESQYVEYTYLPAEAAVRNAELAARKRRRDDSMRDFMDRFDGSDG

GST-Dm-Relish = molecular target: T5, GST-Dm-Relish (Drosophila melanogaster, UniProt Q94527 99-473)
T5 sequence: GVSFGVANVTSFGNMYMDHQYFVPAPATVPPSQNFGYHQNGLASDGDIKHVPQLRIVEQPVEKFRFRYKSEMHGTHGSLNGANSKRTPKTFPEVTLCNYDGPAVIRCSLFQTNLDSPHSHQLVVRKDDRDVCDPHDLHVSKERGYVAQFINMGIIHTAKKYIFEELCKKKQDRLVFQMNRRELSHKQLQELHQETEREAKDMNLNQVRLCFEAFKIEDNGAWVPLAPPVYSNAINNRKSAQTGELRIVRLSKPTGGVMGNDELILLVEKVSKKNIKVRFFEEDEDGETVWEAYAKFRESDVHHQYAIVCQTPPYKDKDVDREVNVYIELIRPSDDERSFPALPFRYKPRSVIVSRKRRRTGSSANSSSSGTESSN

GST-Aq-NF-kB = molecular target: T6, GST-Aq-NF-kB (Amphimedon queenslandica, UniProt A9Y5G7 2-389)
T6 sequence: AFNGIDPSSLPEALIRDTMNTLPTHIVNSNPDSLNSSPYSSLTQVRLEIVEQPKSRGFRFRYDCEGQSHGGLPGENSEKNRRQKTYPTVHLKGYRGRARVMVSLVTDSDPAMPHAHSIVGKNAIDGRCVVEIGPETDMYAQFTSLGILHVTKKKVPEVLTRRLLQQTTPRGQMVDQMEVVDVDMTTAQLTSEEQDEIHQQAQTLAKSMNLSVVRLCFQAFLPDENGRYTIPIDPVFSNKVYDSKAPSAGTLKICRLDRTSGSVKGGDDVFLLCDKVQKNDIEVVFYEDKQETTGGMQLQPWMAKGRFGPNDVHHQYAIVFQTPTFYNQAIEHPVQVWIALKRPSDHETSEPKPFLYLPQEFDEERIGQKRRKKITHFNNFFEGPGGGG

GST-Hu-p50 = GST-Hu-p50 (Homo sapiens, UniProt P19838 7-356)
Chain of GST-Hu-p50 (P19838 7-356): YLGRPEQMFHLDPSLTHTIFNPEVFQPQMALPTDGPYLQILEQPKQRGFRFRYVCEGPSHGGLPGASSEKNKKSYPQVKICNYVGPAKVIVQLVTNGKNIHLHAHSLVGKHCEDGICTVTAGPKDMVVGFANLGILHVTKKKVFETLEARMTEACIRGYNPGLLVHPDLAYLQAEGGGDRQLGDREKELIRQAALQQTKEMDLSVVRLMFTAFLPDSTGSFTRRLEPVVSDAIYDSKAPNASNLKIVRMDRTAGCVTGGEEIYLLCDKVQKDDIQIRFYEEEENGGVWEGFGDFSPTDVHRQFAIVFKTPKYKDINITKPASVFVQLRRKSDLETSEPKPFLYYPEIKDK

| Sequence | binding signal (GST-Ap-NF-kB RHD) | binding signal [1] | binding signal [2] | binding signal (GST-Co-NF-kB) | binding signal (GST-Dm-Relish) | binding signal (GST-Aq-NF-kB) | binding signal (GST-Hu-p50) |
| --- | --- | --- | --- | --- | --- | --- | --- |
| CCGATTAACATCAATTTTCCCACTGATGTTAATCGGGTCTTGATTCGCTTGACGCTGCTG | 2.82 z-score | 3.99 z-score | 4.57 z-score | 4.54 z-score | 1.33 z-score | 3.35 z-score | 3.37 z-score |
| CCGATTAACATCACTACCCCCCCTGATGTTAATCGGGTCTTGATTCGCTTGACGCTGCTG | 3.87 z-score | 3.41 z-score | 2.74 z-score | 5.59 z-score | 3.94 z-score | 3.4 z-score | 3.52 z-score |
| CCGATTAACATCAGCAATCCCCCTGATGTTAATCGGGTCTTGATTCGCTTGACGCTGCTG | 7.85 z-score | 6.26 z-score | 6.95 z-score | 4.31 z-score | 5.79 z-score | 5.16 z-score | 6.73 z-score |
| CCGATTAACATCAAGGGACCCCCTGATGTTAATCGGGTCTTGATTCGCTTGACGCTGCTG | 5.77 z-score | 3.16 z-score | 3.36 z-score | 2.03 z-score | 7.64 z-score | 4.72 z-score | 3.57 z-score |
| CCGATTAACATCAGACATTCCCCTGATGTTAATCGGGTCTTGATTCGCTTGACGCTGCTG | 7.03 z-score | 8.78 z-score | 8.26 z-score | 5.38 z-score | 4.78 z-score | 6.59 z-score | 5.51 z-score |
| CCGATTAACATCAGGGGAGTTTATGATGTTAATCGGGTCTTGATTCGCTTGACGCTGCTG | 8.25 z-score | 6.72 z-score | 7.68 z-score | 4.75 z-score | 6.12 z-score | 6.08 z-score | 5.95 z-score |
| CCGATTAACATCAAAATAACCCCTGATGTTAATCGGGTCTTGATTCGCTTGACGCTGCTG | 6.69 z-score | 5.59 z-score | 5.3 z-score | 3.27 z-score | 4.93 z-score | 5.19 z-score | 5.2 z-score |
| CCGATTAACATCAGGGGTATTTATGATGTTAATCGGGTCTTGATTCGCTTGACGCTGCTG | 5.75 z-score | 5.26 z-score | 5.54 z-score | 4.66 z-score | 3.79 z-score | 5.15 z-score | 5.56 z-score |
| CCGATTAACATCACATCCCCCCCTGATGTTAATCGGGTCTTGATTCGCTTGACGCTGCTG | 6.1 z-score | 4.66 z-score | 4.88 z-score | 6.54 z-score | 4.53 z-score | 4.42 z-score | 4.32 z-score |
| CCGATTAACATCAAAATCCCGGGTGATGTTAATCGGGTCTTGATTCGCTTGACGCTGCTG | 3.32 z-score | 2.32 z-score | 2.26 z-score | 1.42 z-score | 6.58 z-score | 3.23 z-score | 3.3 z-score |
| CCGATTAACATCAGGGGAGTTCATGATGTTAATCGGGTCTTGATTCGCTTGACGCTGCTG | 5.95 z-score | 4.23 z-score | 4.73 z-score | 3.54 z-score | 3.15 z-score | 3.96 z-score | 4.11 z-score |
| CCGATTAACATCAAGGGGATTCCTGATGTTAATCGGGTCTTGATTCGCTTGACGCTGCTG | 10.4 z-score | 10.4 z-score | 9.96 z-score | 2.68 z-score | 9.9 z-score | 7.84 z-score | 7.29 z-score |
